# Test results as given in PubChem BioAssay AID504408 (Broad Institute, 2011).
# In all, about 300,000 compounds went through this assay and about 5,200 (1.7%) were called active. This excerpt belongs to a sample that is enriched for actives. A number with no mark means an inactive call.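 How the source made its calls: active means mean replicate activation of at least 50% with a set share of replicates each reaching 50%; inconclusive means only one of those two conditions met; inactive means mean below 50% and too few replicates reaching it.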
# Assay: HSF-1 response element luciferase induction – NIH3T3-HGL cells, MG132 stress, luminescence, single point, primary screen (AID 504408);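 further: 0% = median of the neutral control wells and 100% = twice that signal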
# Settings: NIH3T3-HGL HSF-1 luciferase reporter, MG132, 8 h; at 9 µM; hits give high values; 100% = twice DMSO control signal
row,Compound,activation
1,COCn1c(COc2ccccc2)nc2ccccc21,23.9%
2,Cc1cc(C(=O)N2CCN(c3ccccn3)CC2)c(C)o1,62.2% (active)
3,CC(=O)CC(CC(=O)NC1CCCCC1)c1ccccc1 (stereo not drawn),-2.27%
4,CCCCOc1ccc(-c2nnc(-c3ccco3)o2)cc1,79.3% (active)
5,CN1C(C(=O)NCc2ccco2)CC2Cn3c(nc4ccccc43)C21 (stereo not drawn),-8.57%
6,Cc1noc(C)c1COc1ccc2ccc(=O)oc2c1,0.156%
7,Cc1ccc(S(=O)(=O)c2nnn3c2nc(N2CCN(c4ccccn4)CC2)c2ccccc23)cc1,30.6%
8,CCN(C(=O)COC(=O)C1CCN(S(=O)(=O)c2ccc(C)c(C)c2)CC1)C1CCS(=O)(=O)C1 (stereo not drawn),1.03%
9,Cc1onc(C(=O)NCc2ccc(F)cc2)c1[N+](=O)[O-],8.38%
10,Cc1cccc(C)c1OCC(=O)NC(Cc1c[nH]c2ccccc12)C(=O)O (stereo not drawn),0.58%
11,CC(=O)Nc1ccc(NC(=O)C(C)OC(=O)c2ccccc2C(=O)c2ccc(Cl)c([N+](=O)[O-])c2)cc1 (stereo not drawn),27.5%
12,O=C(COc1cccc2c1CCNC2=O)NC1CCCCC1,-2.8%
13,N#Cc1ccc(-c2ccc(F)cc2)nc1Sc1ccccc1,-14.9%
14,Cc1ccc(S(=O)(=O)NCCC(=O)NNC(=O)C2COc3ccccc3O2)cc1 (stereo not drawn),5.45%
15,O=C(Nc1ncccc1O)c1ccc(S(=O)(=O)N2CCCC2)cc1,2.49%
16,O=C(c1cc(-c2ccc(Cl)s2)nc2ccccc12)N1CCOCC1,0.352%
17,N#CCN(C(=O)COC(=O)C1CC2CCCC(C1)C2=O)c1ccccc1 (stereo not drawn),-11.4%
18,Cc1csc(NC(=O)C2=COCCO2)n1,13%
19,Cc1ccn2c(=O)nc(SCC(=O)NCc3ccc4c(c3)OCO4)nc2c1,-9.78%
20,CCS(=O)(=O)c1ccc(-c2cccc(NC(=O)c3ccc(Br)o3)c2)nn1,-23.4%
21,NC(=O)c1ccccc1N=Cc1ccc2ccccc2c1,75.3% (active)
22,COC(=O)c1c(C)[nH]c(C(=O)NCCc2ccc(S(N)(=O)=O)cc2)c1C,22.1%
23,COc1ccc(N2CCN(C(=O)c3ccc4c(Cl)c5c(nc4c3)CCCC5)CC2)cc1,-1.04%
24,COc1ccc(C2CC(c3ccccc3)=NN2C(=O)c2ccc(Cl)c([N+](=O)[O-])c2)cc1 (stereo not drawn),73.2% (active)
25,CCOc1ccc(NC(=S)N2CCCCCC2)cc1,65.8% (active)
26,O=C(NCC(c1ccco1)N1CCc2ccccc21)c1cccc(F)c1 (stereo not drawn),33.2%
27,CCOC(=O)C1=C(c2ccccc2)NC(=S)NC1c1ccc(Cl)cc1 (stereo not drawn),63.5% (active)
28,COc1cccc(NC(=O)CN(C)C(=O)CSCc2nc3scc(-c4cccs4)c3c(=O)[nH]2)c1,0.833%
